Here are results for eleven sequences from article PMC5700166.

Common to all, as to assay: protein-binding microarray (PBM); PBM: ~300 nM protein, 6 mM HEPES pH 7.8, 80 mM KCl, 0.5 mM EDTA, 0.5 mM EGTA, 6% glycerol, 35 ng/ul poly-dIdC, 1% milk, 1 h, room temperature; Ap Aiptasia and Nv Nematostella (sea anemones) / Co Capsaspora / Aq Amphimedon (sponge) / Dm Drosophila / Hu human; RHD is the Rel homology domain; high values mean tight binding
What all share (conditions): dsDNA, one strand shown

The target of one test is T1, GST-Ap-NF-kB RHD (Exaiptasia pallida (Aiptasia), UniProt A0A913YAJ5 2-422).
T1 sequence: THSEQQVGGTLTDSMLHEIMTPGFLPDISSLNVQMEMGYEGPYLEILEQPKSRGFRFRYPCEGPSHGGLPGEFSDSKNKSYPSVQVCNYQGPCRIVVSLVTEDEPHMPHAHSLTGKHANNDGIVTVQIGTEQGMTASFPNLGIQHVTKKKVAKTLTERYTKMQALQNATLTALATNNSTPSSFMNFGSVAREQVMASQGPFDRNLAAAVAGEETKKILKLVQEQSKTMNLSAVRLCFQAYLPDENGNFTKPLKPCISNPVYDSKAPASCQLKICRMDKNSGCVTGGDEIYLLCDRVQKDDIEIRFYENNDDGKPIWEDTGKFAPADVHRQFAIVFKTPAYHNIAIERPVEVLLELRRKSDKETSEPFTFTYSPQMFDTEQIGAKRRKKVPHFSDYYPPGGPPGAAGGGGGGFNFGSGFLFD

For test [1], the target named is T2, GST-Nv-NF-kB (Cys allele) (Nematostella vectensis, UniProt E5G601 2-411).
T2 sequence: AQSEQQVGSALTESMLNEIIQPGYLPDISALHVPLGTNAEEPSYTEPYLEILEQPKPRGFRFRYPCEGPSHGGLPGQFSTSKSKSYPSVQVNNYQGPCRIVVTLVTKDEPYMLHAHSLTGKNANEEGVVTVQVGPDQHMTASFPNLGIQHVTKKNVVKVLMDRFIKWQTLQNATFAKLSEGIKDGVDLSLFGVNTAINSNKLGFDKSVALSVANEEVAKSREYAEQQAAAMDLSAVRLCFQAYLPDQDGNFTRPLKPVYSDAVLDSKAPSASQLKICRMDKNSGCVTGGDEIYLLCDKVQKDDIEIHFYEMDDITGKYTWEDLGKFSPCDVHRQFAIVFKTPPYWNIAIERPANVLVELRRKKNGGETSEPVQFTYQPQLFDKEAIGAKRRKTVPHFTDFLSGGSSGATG

For test [2], the target named is T3, GST-Nv-NF-kB (Ser allele) (Nematostella vectensis, UniProt A7UNT2 2-411).
T3 sequence: T2 sequence with Q21R, C66S, S207N, E215Q, V217A, E225K, A268E, D399E

A further test deals with T4, GST-Co-NF-kB (Capsaspora owczarzaki, UniProt F1ARL5 200-546).
T4 sequence: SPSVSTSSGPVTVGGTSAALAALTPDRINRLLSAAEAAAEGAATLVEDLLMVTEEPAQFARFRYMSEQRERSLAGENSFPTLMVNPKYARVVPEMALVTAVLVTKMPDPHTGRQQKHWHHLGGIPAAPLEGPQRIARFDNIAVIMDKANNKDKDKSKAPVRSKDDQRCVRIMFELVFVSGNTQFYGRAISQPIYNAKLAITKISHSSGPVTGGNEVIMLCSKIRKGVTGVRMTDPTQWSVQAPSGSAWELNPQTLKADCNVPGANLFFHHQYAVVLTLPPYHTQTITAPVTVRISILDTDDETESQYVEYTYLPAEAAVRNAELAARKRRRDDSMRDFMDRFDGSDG

Another test addresses T5, GST-Dm-Relish (Drosophila melanogaster, UniProt Q94527 99-473).
T5 sequence: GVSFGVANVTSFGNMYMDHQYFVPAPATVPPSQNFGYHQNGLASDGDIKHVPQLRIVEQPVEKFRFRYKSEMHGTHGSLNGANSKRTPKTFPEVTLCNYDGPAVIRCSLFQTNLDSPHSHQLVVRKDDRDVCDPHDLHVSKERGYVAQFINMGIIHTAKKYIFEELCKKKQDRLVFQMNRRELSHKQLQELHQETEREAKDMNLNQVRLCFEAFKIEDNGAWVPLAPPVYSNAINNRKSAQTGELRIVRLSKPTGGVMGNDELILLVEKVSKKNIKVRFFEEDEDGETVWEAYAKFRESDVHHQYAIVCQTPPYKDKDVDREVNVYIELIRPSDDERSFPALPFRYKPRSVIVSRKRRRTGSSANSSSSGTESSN

The target of a further test is T6, GST-Aq-NF-kB (Amphimedon queenslandica, UniProt A9Y5G7 2-389).
T6 sequence: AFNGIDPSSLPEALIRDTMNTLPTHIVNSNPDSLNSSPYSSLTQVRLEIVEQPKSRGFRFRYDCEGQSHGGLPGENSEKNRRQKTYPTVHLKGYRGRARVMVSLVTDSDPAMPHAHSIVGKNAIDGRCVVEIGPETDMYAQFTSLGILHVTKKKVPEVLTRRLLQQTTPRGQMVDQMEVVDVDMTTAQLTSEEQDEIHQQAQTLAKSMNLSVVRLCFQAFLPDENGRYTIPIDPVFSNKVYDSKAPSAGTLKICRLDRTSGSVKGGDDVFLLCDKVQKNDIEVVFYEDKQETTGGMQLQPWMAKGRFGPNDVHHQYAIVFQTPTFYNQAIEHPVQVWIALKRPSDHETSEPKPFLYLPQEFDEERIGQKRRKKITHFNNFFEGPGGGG

The target in a further test is GST-Hu-p50 (Homo sapiens, UniProt P19838 7-356).

Changes are numbered by the printed parent chain.

Sequence of GST-Hu-p50 (P19838 7-356): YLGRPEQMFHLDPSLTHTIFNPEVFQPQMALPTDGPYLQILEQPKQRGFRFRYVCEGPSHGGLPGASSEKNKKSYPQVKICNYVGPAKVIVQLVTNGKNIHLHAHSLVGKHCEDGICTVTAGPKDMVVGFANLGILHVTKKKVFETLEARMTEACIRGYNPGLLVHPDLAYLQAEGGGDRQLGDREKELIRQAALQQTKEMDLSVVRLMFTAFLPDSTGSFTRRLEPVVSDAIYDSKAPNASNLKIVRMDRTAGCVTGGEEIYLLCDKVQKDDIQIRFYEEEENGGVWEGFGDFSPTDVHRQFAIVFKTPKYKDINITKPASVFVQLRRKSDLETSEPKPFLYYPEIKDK

As for “CCGATTAACATCAGGATTCCCCATGATGTTAATCGGGTCTTGATTCGCTTGACGCTGCTG”, the binding signal with GST-Ap-NF-kB RHD worked out at 9.56 z-score; in test [1] it was 9.44 z-score; in test [2] it was 8.33 z-score; with GST-Co-NF-kB it was 6.71 z-score; with GST-Dm-Relish it was 8.76 z-score; with GST-Aq-NF-kB, 6.46 z-score. In the test with GST-Hu-p50, this sequence registered a binding signal of 5.89 z-score.

Regarding “CCGATTAACATCAATTTCCCACCTGATGTTAATCGGGTCTTGATTCGCTTGACGCTGCTG”, the binding signal with GST-Ap-NF-kB RHD stood at 2.39 z-score; in test [1] it was 3.38 z-score; in test [2], 3.89 z-score; with GST-Co-NF-kB, 2.84 z-score; with GST-Dm-Relish it was 1.17 z-score; with GST-Aq-NF-kB, 2.26 z-score. Also, the binding signal in the test with GST-Hu-p50 was determined as 2.74 z-score.

As to “CCGATTAACATCACAAGTTCCCCTGATGTTAATCGGGTCTTGATTCGCTTGACGCTGCTG”, the binding signal was 7.44 z-score in the test with GST-Ap-NF-kB RHD; 7.71 z-score in test [1]; 8.61 z-score in test [2]; 7.27 z-score in the test with GST-Co-NF-kB; 6.56 z-score in the test with GST-Dm-Relish; 6.21 z-score with GST-Aq-NF-kB. For the same sequence, in the test with GST-Hu-p50, the binding signal is 5.93 z-score.

Turning to “CCGATTAACATCAGGGAAAGCCCTGATGTTAATCGGGTCTTGATTCGCTTGACGCTGCTG”, the binding signal was 6.37 z-score with GST-Ap-NF-kB RHD; 8.76 z-score in test [1]; 4.62 z-score in test [2]; 1.84 z-score with GST-Co-NF-kB; 7.96 z-score in the test with GST-Dm-Relish; 8.88 z-score in the test with GST-Aq-NF-kB. The same sequence came in with a binding signal with GST-Hu-p50 of 4.93 z-score.

Consider “CCGATTAACATCAGAAAAGCCCCTGATGTTAATCGGGTCTTGATTCGCTTGACGCTGCTG”, for which the binding signal in the test with GST-Ap-NF-kB RHD amounted to 7.38 z-score; in test [1] it was 9.78 z-score; in test [2], 7.32 z-score; in the test with GST-Co-NF-kB it was 1.37 z-score; with GST-Dm-Relish, 8.04 z-score; in the test with GST-Aq-NF-kB it was 7.96 z-score. This sequence had a binding signal with GST-Hu-p50 of 6.71 z-score.

Consider “CCGATTAACATCAAAAATTTCCCTGATGTTAATCGGGTCTTGATTCGCTTGACGCTGCTG”, for which the binding signal in the test with GST-Ap-NF-kB RHD turned out to be 5.61 z-score; in test [1], 8.92 z-score; in test [2] it was 8.77 z-score; with GST-Co-NF-kB it was 5.47 z-score; with GST-Dm-Relish, 6.05 z-score; with GST-Aq-NF-kB it was 7.58 z-score. For the same sequence, in the test with GST-Hu-p50, the binding signal was 5.67 z-score.

Take “CCGATTAACATCAATTCCCCCCATGATGTTAATCGGGTCTTGATTCGCTTGACGCTGCTG”: the binding signal with GST-Ap-NF-kB RHD is 7.01 z-score; in test [1], 7.06 z-score; in test [2] it was 6.97 z-score; with GST-Co-NF-kB, 9.55 z-score; with GST-Dm-Relish, 4.89 z-score; with GST-Aq-NF-kB, 5.8 z-score. The binding signal with GST-Hu-p50 came to 6.18 z-score.

Regarding “CCGATTAACATCAAAGACCCCCCTGATGTTAATCGGGTCTTGATTCGCTTGACGCTGCTG”, the binding signal with GST-Ap-NF-kB RHD came to 6.11 z-score; in test [1], 4.15 z-score; in test [2], 4.24 z-score; with GST-Co-NF-kB, 3.36 z-score; with GST-Dm-Relish it was 7.07 z-score; in the test with GST-Aq-NF-kB, 5.33 z-score. The same sequence gave a binding signal in the test with GST-Hu-p50 of 4.3 z-score.

Regarding “CCGATTAACATCAACGGATTCCCTGATGTTAATCGGGTCTTGATTCGCTTGACGCTGCTG”, the binding signal with GST-Ap-NF-kB RHD amounted to 2.31 z-score; in test [1], 3.57 z-score; in test [2] it was 3.98 z-score; in the test with GST-Co-NF-kB it was 2.89 z-score; with GST-Dm-Relish, 5.42 z-score; in the test with GST-Aq-NF-kB it was 2.97 z-score. Besides, the binding signal with GST-Hu-p50 was determined as 1.77 z-score.

Take “CCGATTAACATCAAAATTTACCCTGATGTTAATCGGGTCTTGATTCGCTTGACGCTGCTG”: the binding signal in the test with GST-Ap-NF-kB RHD amounted to 3.17 z-score; in test [1], 5.04 z-score; in test [2], 6.15 z-score; with GST-Co-NF-kB, 4.27 z-score; with GST-Dm-Relish, 4.47 z-score; with GST-Aq-NF-kB it was 5.23 z-score. This sequence gave a binding signal with GST-Hu-p50 of 4.09 z-score.

“CCGATTAACATCAACTTTTCCCCTGATGTTAATCGGGTCTTGATTCGCTTGACGCTGCTG”: the binding signal in the test with GST-Ap-NF-kB RHD amounted to 6.24 z-score; in test [1] it was 7.19 z-score; in test [2], 10 z-score; in the test with GST-Co-NF-kB, 9 z-score; with GST-Dm-Relish it was 2.99 z-score; with GST-Aq-NF-kB it was 5.09 z-score. In the test with GST-Hu-p50, this sequence returned a binding signal of 5.48 z-score.
